Screening results deposited in PubChem by several laboratories.
SENP8 block-1: SENP8 (human) protease inhibition; Q96LD8; recombinant SENP8, Nedd8 substrate fluorescence; inhibition, % at 20 µM; 360,000 compounds, 0.64% hits; in the data active = inhibition mostly above about 40%, no sharp cut-off; inactive = mostly below about 27%
SENP7 block: blocks the human protease SENP7; Q9BQF6; recombinant SENP7, Z-RLRGG-aminoluciferin luminescence, 40 min; inhibition, % at 5 µM; 330,000 compounds, 1.5% hits;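 active = inhibition above about 50% at the single test dose, limit read from the data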;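 also: plate controls were DMSO with enzyme for no effect and no enzyme buffer wells for full effect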
Target sequence (Q9BQF6 706-1050 limits assumed): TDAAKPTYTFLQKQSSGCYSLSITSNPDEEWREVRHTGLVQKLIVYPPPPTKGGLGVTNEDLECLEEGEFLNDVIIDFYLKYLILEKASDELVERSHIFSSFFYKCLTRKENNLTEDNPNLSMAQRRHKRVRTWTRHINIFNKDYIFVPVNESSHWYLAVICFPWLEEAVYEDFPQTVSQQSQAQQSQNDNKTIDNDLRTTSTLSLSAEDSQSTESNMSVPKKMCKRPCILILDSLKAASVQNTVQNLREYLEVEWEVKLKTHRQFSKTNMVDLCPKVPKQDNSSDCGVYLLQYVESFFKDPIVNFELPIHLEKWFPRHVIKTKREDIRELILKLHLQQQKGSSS
SENP8 block-2: blocks the human protease SENP8 | 330,000 compounds, 1.2% hits | inhibition, % at 10 µM | purified SENP8, Z-RLRGG-aminoluciferin cleavage, luminescence | AID 2540; in the data active = inhibition above about 50%
LGR2 antag: Drosophila LGR2 receptor signaling inhibition. inhibition, % at 9.99 µM. HEK293 LGR2, CRE-luciferase, bursicon-stimulated, 4 h. 380,000 compounds, 0.35% hits;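 active = drop in luminescence signal, shown as inhibition above about 50% in the replicate tests, limit read from the data, passing the limit was not always enough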;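 also: agonist challenge used bursicon conditioned medium at about half maximal strength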
HSP90 refold inh: inhibitors of HSP90 luciferase refolding in rabbit reticulocyte lysate; luciferase refolding luminescence, 3 h; inhibition, % at 5.6 µM; 290,000 compounds, 0.91% hits; AID 1789;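 active = inhibition above the screen-wide mean plus 3 SD, computed separately per campaign, cut at about 16% in these data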;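 also: 0% = DMSO wells and 100% = 60 µM geldanamycin wells; inhibitors lower the luminescence because luciferase stays unfolded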
SENP6 block: inhibitors of human SENP6 protease; Q9GZR1; Recombinant SENP6 catalytic domain, aminoluciferin luminescence; inhibition, % at 10 µM; 330,000 compounds, 1.8% hits;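 active = inhibition above about 50% at the single tested dose, limit read from the data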;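 also: plate controls were DMSO wells with enzyme for no effect and DMSO wells lacking enzyme for full effect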
SENP8 confirm: confirmation of human SENP8 protease inhibitors; shares compounds with SENP7 block; Recombinant SENP8, Z-RLRGG-aminoluciferin luminescence, 60 min; inhibition, % at 12.5 µM; 6,200 compounds, 40% hits; AID 488912;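 active = mean inhibition across replicates above about 50%, limit read from the data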
SENP6 confirm: confirmation of human SENP6 protease inhibitors. shares compounds with SENP7 block. recombinant SENP6, Z-RLRGG-aminoluciferin luminescence. inhibition, % at 12.5 µM. 6,200 compounds, 58% hits. AID 488915
SENP7 confirm: confirmation of human SENP7 protease inhibitors | AID 488917 | 6,200 compounds, 69% hits | recombinant SENP7, Z-RLRGG-aminoluciferin luminescence, 40 min | inhibition, % at 12.5 µM | shares compounds with SENP7 block
Casp3 SENP sel: caspase-3 inhibition (SENP selectivity assay); purified caspase-3, Z-DEVD-aminoluciferin luminescence, 60 min; 6,200 compounds, 60% hits; shares compounds with SENP7 block; inhibition, % at 12.5 µM;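 active = mean inhibition above about 50%, limit read from the data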;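 also: plate controls were enzyme with DMSO for no effect and wells without caspase-3 for full effect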
Luc interf: counter-screen for SENP inhibitors: luminescence interference | shares compounds with SENP7 block | inhibition, % at 12.5 µM | AID 488919 | 6,200 compounds, 39% hits | Pre-incubated SENP8/Z-RLRGG-aminoluciferin, luciferase luminescence interference;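 active = mean inhibition above about 50% when retested at one dose, limit read from the data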;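 also: plate controls were DMSO wells with completed reaction for no effect and substrate without enzyme for full effect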
Numbers without * were called inactive; x = no result given. An excerpt weighted towards active compounds, which were near 2.3% of everything screened.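 The calls were made as follows, unless noted: active = mean inhibition above about 50% in the one-dose retest (limit read from the data); inactive = the rest.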

SMILES	SENP8 block-1	SENP7 block	SENP8 block-2	LGR2 antag	HSP90 refold inh	SENP6 block	SENP8 confirm	SENP6 confirm	SENP7 confirm	Casp3 SENP sel	Luc interf
O=c1c2ccccc2nc2n1CCc1c-2[nH]c2ccccc12	-378	89*	48	-65	x	64*	33	29	28	25	19
Cc1ccccc1C(=O)NCCN1CCOCC1	1	-15	-11	x	0	-20	x	x	x	x	x
Cc1cc(O)c(/C=N/Nc2cccc(Cl)c2)c(=O)o1	-106	20	66*	x	-1	70*	71*	71*	89*	87*	56*
CC(C)n1cnc2c(NCc3ccccc3)cc(N[C@H](C)CO)cc21	-73	47	81*	x	x	-20	85*	90*	68*	97*	-3
CCOCC(=O)Nc1cc(C(=O)Nc2cc(C)cc(C)c2)ccc1Cl	x	93*	79*	x	-10	-32	83*	54*	90*	89*	47
CC(=O)Nc1cccc(NC(=O)c2ccc(S(=O)(=O)NCc3ccco3)cc2)c1	13	x	x	6	x	x	x	x	x	x	x
Fc1cccc(NC(=S)N2CCc3ccccc32)c1	6	2	10	15	-1	57*	12	2	10	3	17
Cc1noc(C)c1COc1cccc(C(=O)Nc2ccc(OCc3ccccc3)cc2)c1	26	34	16	x	-1	57*	9	7	4	4	-6
C[C@@H]1CN([C@@H](C)CO)C(=O)c2cc(-c3ccc(C#N)cc3)cnc2O[C@H]1CN(C)C(=O)Nc1ccc(F)cc1	x	x	x	2	x	x	x	x	x	x	x
Cc1ccccc1NC1=CC(=O)CC(C)(C)C1	27	-4	-12	-27	-4	-1	x	x	x	x	x
Cc1[nH]n(C(N)=S)c(=O)c1N=Nc1cccc([N+](=O)[O-])c1C	39	71*	88*	x	11	96*	96*	95*	102*	92*	88*
O=C(CC(NC(=O)OCc1ccccc1)C(=O)OCc1ccccc1)OCc1ccccc1 (stereo not drawn)	-4	x	x	-40	x	x	x	x	x	x	x
CO[C@@H]1CN(C)C(=O)c2cc(NC(=O)NC3CCCCC3)ccc2OC[C@H](C)N(CC2CCOCC2)C[C@@H]1C	x	x	x	-7	x	x	x	x	x	x	x
O=C(Nc1ccc(F)cc1)c1nsc(Cl)c1Cl	32	83*	84*	x	-3	94*	62*	87*	97*	90*	57*
O=C(O)c1ccc(N/N=C/c2cc3c(cc2[N+](=O)[O-])OCO3)cc1	20	-7	16	-24	8	-8	x	x	x	x	x
CCOC(=O)c1c(N)n(CCOC(=O)c2cccs2)c2nc3ccccc3nc12	-282	47	43	-10	6	84*	8	6	10	4	0
C[C@@H]1CCCCO[C@@H](CN(C)S(=O)(=O)c2cccs2)[C@@H](C)CN([C@@H](C)CO)C(=O)c2cc(NS(C)(=O)=O)ccc2O1	x	x	x	2	x	x	x	x	x	x	x
O=C(O)c1ccc(-c2nc(-c3ccccc3Cl)cs2)cc1	-30	94*	95*	-69	1	98*	98*	99*	102*	97*	93*
CC=Cc1ccc2n(c1=O)C[C@H]1[C@H](CO)[C@@H](C(=O)NCCC)N(C(=O)CC)[C@@H]21 (mixture of isomers)	x	x	x	1	x	x	x	x	x	x	x
O=C(O)c1ccc(/C=C2\SC(=S)N(Nc3ccccc3)C2=O)cc1	28	78*	82*	-3	2	95*	92*	92*	98*	84*	76*
